Measurements from ChEMBL document CHEMBL3988442, “University of Dundee, Small-Polar-MMV Screening Library” (2021).
For some of these results: Entries with a potency or affinity are not part of this list.

What was measured:
Design in all cases: scale not given: direction of the effect not stated beside the values
[1] = molecular target: Protein translocase subunit SecA (Escherichia coli (strain K12)) (UniProt P10408); assay: Assay to Identify E. coli SecA ATPase Inhibitors; format: functional; details: 30 µM
[2] = molecular target: T1, Ubiquitin-activating enzyme e1, putative (Leishmania donovani (strain BPK282A1)) (UniProt E9BSI1); assay: Leishmania donovani Ubiquitin Activating Enzyme (LdE1); format: functional; details: 30 µM
T1 sequence (whole entry): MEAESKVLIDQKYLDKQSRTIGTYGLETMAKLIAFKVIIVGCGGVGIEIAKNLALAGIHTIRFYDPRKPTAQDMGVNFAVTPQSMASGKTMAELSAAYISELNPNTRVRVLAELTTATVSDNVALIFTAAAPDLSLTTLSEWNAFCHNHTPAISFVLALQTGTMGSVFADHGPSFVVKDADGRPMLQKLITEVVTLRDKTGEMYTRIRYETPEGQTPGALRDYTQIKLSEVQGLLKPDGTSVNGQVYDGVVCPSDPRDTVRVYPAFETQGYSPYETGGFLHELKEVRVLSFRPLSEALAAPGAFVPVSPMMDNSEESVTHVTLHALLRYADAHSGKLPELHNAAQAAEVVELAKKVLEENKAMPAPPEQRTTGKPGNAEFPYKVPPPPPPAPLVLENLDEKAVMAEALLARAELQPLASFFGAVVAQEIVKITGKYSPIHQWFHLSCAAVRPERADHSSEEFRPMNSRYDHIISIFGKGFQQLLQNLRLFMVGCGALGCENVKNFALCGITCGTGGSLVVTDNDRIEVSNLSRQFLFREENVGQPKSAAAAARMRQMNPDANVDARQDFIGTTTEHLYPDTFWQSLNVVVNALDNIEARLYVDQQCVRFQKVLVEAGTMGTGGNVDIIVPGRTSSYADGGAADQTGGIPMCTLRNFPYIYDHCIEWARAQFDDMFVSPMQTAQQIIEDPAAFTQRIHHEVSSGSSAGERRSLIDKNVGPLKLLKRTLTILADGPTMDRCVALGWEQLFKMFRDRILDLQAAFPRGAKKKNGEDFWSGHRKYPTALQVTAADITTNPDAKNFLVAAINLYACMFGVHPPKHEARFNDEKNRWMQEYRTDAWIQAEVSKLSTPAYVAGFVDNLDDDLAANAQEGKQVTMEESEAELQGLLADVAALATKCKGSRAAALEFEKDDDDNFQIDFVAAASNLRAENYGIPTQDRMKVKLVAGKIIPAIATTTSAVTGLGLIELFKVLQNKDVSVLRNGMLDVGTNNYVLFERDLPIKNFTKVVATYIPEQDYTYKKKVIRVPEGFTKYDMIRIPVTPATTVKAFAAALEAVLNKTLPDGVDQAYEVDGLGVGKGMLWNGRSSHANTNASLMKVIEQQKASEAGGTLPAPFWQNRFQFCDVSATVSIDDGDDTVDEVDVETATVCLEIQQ

[3] = molecular target: AMP-activated protein kinase, AMPK (Homo sapiens) (UniProt P54646+O43741+P54619+Q9UGJ0+Q9Y478+Q13131+Q9UGI9); assay: AMP-dependent Kinase enzyme assay. An in vitro enzyme assay that detects ADP turnover that is directly proportional to AMPK activity. This uses naive AMPK that is activated during the assay with MK-8722; format: functional; details: 30 µM
[4] = molecular target: Sialic acid-binding Ig-like lectin 9 (Homo sapiens) (UniProt Q9Y336); assay: Hs-Siglec9 ALPHAscreen SOP 20170721; details: 10 µM
Trypanosoma cruzi = assay: Trypanosoma cruzi phosphomannomutase and mannose-1-phosphate guanylyltransferase assay; format: functional; details: 10 µM
[5] = molecular target: T2, Arginase-2, mitochondrial (Homo sapiens) (UniProt P78540); assay: in vitro enzyme assay to detect the production of urea directly proportional to the activity of Arginase II; format: functional; details: 33.3 µM; also: in the data most compounds retested in dose-response had high values
T2 sequence (whole entry): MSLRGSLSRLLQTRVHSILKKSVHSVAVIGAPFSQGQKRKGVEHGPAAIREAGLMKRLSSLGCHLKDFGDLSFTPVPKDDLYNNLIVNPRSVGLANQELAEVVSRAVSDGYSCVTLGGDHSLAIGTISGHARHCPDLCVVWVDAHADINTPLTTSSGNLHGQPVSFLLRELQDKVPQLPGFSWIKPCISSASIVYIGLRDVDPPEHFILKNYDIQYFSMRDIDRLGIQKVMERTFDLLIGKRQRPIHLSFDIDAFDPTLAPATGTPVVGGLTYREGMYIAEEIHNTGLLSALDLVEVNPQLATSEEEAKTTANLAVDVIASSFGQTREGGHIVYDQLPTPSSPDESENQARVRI

[6] = molecular target: T3, Proteasome subunit beta (Trypanosoma cruzi) (UniProt O96673); assay: Trypanosoma cruzi proteasome chymotrypsin-like activity (TcProtChymo) assay.; also: in the data most compounds retested in dose-response had high values; format: functional; details: 9.37 µM
T3 sequence (whole entry): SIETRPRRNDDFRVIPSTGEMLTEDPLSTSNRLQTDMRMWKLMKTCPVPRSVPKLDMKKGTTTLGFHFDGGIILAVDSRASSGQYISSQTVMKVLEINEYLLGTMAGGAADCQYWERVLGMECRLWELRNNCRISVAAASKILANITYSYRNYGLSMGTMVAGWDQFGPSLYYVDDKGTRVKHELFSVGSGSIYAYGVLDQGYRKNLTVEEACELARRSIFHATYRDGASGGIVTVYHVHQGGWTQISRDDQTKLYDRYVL

Homo sapiens = species: Homo sapiens; assay: To identify inhibition of the IFN signalling (Jak-Stat) pathway via expression of an eGFP reporter gene under the control of an IFN-stimulated response element (ISRE) containing MxA promoter.; format: functional; details: 30 µM
[7] = molecular target: T4, Tyrosyl-tRNA synthetase, putative (Trypanosoma cruzi (strain CL Brener)) (UniProt Q4DSP6); assay: Trypanosoma cruzi tyrosyl tRNA synthetase (TcYRS) _High Tyrosine SOP; format: functional; details: 30 µM; also: in the data most compounds retested in dose-response had high values
T4 sequence (whole entry): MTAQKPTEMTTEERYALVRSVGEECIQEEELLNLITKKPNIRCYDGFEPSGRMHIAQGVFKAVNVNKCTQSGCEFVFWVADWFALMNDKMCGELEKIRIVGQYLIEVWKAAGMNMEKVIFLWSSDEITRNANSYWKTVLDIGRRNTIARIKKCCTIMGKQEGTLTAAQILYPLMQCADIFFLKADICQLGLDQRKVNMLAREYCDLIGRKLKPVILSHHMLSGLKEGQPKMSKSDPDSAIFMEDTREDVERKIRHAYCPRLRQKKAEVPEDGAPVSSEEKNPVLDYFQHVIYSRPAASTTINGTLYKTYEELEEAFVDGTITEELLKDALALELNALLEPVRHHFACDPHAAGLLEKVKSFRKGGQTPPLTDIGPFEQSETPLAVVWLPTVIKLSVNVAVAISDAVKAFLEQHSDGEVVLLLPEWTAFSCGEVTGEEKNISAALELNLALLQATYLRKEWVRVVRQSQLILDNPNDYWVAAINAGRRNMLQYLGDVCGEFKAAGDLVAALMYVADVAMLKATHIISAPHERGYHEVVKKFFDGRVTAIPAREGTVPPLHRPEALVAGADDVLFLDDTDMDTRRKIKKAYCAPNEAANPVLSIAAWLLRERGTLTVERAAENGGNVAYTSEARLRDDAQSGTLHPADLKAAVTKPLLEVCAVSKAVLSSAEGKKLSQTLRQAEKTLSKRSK

[8] = molecular target: T4, Tyrosyl-tRNA synthetase, putative (Trypanosoma cruzi (strain CL Brener)); assay: Trypanosoma cruzi tyrosyl tRNA synthetase (TcYRS) SOP; format: functional; details: 30 µM
[9] = molecular target: Chromo domain-containing protein 1 (Saccharomyces cerevisiae (strain ATCC 204508 / S288c) (Baker's yeast)) (UniProt P32657); assay: ScCHD-1 Enzyme Inhibition Assay; format: functional; details: 30 µM; also: in the data most compounds retested in dose-response had high values
Sequence of Chromo domain-containing protein 1 (Saccharomyces cerevisiae (strain ATCC 204508 / S288c) (Baker's yeast)) (P32657 whole entry, the tested form may be a part): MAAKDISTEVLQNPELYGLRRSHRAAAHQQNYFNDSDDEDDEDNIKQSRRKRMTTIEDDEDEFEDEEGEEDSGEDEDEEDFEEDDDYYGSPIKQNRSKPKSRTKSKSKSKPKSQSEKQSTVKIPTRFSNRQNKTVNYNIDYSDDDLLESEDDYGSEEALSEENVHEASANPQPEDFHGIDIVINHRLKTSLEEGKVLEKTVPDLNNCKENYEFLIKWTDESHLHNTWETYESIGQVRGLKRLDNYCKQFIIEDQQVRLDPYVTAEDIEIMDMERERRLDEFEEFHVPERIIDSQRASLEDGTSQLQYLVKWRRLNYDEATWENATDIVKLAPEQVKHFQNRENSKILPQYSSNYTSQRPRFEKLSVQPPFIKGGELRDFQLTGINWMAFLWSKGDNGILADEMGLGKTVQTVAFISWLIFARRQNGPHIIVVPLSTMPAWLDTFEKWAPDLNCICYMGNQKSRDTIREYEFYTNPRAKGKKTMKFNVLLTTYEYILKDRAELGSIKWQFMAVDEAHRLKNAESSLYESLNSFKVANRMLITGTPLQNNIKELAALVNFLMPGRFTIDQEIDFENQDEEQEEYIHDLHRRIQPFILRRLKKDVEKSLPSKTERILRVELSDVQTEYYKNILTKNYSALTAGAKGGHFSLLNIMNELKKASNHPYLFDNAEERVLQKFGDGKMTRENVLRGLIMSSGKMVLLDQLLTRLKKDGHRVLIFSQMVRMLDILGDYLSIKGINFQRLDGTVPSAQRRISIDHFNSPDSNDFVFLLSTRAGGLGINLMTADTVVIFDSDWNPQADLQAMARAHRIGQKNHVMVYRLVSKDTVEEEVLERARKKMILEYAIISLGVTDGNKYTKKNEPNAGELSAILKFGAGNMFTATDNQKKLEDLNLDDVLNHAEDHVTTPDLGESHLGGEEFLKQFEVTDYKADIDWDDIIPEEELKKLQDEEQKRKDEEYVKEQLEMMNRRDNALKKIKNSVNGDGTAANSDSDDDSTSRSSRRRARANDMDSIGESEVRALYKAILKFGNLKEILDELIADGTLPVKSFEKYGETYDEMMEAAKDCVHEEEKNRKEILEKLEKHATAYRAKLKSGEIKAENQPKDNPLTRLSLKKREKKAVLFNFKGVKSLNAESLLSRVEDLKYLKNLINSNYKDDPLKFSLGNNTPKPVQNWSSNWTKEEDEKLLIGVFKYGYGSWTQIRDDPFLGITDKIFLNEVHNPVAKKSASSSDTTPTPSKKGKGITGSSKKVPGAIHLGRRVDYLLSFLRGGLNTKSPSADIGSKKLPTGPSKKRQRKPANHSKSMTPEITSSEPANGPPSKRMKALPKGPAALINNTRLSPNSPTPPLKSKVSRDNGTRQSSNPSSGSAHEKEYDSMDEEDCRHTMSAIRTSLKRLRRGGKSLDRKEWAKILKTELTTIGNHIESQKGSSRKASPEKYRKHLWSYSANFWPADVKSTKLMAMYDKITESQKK

Sequence of Sialic acid-binding Ig-like lectin 9 (Homo sapiens) (Q9Y336 whole entry): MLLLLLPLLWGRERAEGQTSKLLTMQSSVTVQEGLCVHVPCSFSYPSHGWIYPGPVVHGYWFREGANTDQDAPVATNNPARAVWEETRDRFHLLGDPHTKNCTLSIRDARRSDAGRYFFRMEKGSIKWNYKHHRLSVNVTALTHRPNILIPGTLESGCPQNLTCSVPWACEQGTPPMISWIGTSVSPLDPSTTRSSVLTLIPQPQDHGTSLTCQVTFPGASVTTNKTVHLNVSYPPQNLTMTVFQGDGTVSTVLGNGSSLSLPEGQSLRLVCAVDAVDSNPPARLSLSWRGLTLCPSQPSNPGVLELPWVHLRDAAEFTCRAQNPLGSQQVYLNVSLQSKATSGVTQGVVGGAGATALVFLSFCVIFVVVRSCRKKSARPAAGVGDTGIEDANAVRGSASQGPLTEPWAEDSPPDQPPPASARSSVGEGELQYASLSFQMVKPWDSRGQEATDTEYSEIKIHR
Sequence of Protein translocase subunit SecA (Escherichia coli (strain K12)) (P10408 whole entry): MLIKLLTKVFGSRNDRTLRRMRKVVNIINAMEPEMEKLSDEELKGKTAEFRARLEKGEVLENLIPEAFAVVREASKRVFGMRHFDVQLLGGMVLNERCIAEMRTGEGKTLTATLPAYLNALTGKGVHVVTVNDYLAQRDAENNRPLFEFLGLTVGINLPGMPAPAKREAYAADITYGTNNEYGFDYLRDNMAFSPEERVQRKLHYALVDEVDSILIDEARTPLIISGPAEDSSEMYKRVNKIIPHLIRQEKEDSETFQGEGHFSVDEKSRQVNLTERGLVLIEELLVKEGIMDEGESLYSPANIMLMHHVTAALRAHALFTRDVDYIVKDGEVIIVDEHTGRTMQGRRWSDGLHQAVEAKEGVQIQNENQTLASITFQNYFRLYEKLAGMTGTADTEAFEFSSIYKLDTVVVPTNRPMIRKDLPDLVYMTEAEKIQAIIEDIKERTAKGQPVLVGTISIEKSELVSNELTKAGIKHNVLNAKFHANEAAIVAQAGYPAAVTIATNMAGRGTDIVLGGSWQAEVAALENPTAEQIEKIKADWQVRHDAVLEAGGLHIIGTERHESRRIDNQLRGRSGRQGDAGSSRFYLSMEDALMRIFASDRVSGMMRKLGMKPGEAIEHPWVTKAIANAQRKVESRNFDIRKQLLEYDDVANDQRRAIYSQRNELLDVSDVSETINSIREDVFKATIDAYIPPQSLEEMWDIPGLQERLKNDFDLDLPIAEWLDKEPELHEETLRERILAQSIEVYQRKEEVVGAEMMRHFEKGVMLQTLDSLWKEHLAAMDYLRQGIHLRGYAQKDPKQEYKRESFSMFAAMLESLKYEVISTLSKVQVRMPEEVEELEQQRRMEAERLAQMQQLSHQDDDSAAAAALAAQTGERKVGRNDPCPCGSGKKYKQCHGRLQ

Question: Which results are given for `CCN(c1ccc(C(=O)NCCCN2CCOCC2)cc1)S(=O)(=O)CC`?
Answer: Percent Effect [1]: -3.73%; Percent Effect [2]: 10.5%; Percent Effect [3]: -2.83%; Percent Effect [4]: -8.52%; Percent Effect (Trypanosoma cruzi): -6.33%; Percent Effect [5]: 2.37%; Percent Effect [6]: 15.8%; Percent Effect (Homo sapiens): -2.55%; Percent Effect [7]: -1.06%; Percent Effect [8]: -2.6%; Percent Effect [9]: -5.76%

Question: How did the Percent Effect [1] turn out when `Cn1ccc(-c2cc(C(=O)N3CCOCC3)c3ccccn23)n1` was run?
Answer: 1.94%

Question: What about the Percent Effect [2] of the same molecule?
Answer: 10.8%

Question: And the Percent Effect [3]?
Answer: 19.9%

Question: What about the Percent Effect [4] of the same molecule?
Answer: 17.5%

Question: What about the Percent Effect (Trypanosoma cruzi) of the same molecule?
Answer: -8.5%

Question: And the Percent Effect [5]?
Answer: 2.87%

Question: What about the Percent Effect [6] of the same molecule?
Answer: 12.7%

Question: And the Percent Effect (Homo sapiens)?
Answer: 35.5%

Question: What about the Percent Effect [7] of the same molecule?
Answer: -4.32%

Question: What about the Percent Effect [8] of the same molecule?
Answer: 2.56%

Question: What about the Percent Effect [9] of the same molecule?
Answer: -7.76%

Question: For `CN(C)CC1CN(C(=O)NCc2ccccc2)Cc2nccn2C1` (stereo not drawn), which Percent Effect [1] is on record?
Answer: -2.59%

Question: What about the Percent Effect [2] of the same molecule?
Answer: 13.7%

Question: What about the Percent Effect [3] of the same molecule?
Answer: -1.1%

Question: What about the Percent Effect [4] of the same molecule?
Answer: 4.01%

Question: And the Percent Effect (Trypanosoma cruzi)?
Answer: -1.59%

Question: What about the Percent Effect [5] of the same molecule?
Answer: -3.19%

Question: And the Percent Effect [6]?
Answer: 5.39%

Question: What about the Percent Effect (Homo sapiens) of the same molecule?
Answer: 3.73%

Question: And the Percent Effect [7]?
Answer: 3.12%

Question: What about the Percent Effect [8] of the same molecule?
Answer: 6.17%

Question: What about the Percent Effect [9] of the same molecule?
Answer: 1.81%

Question: Which Percent Effect [1] does the source give for `Cn1cccc1CN1CCC2(CCCN(C(=O)c3cnccn3)C2)C1` (stereo not drawn) here?
Answer: 0.875%

Question: And the Percent Effect [2]?
Answer: 7.79%

Question: What about the Percent Effect [3] of the same molecule?
Answer: -0.756%

Question: And the Percent Effect [4]?
Answer: -13.7%

Question: And the Percent Effect (Trypanosoma cruzi)?
Answer: -10.8%

Question: And the Percent Effect [5]?
Answer: 11%

Question: What about the Percent Effect [6] of the same molecule?
Answer: 14.4%

Question: And the Percent Effect (Homo sapiens)?
Answer: 29.7%

Question: And the Percent Effect [7]?
Answer: -2.12%

Question: What about the Percent Effect [8] of the same molecule?
Answer: -1.28%

Question: And the Percent Effect [9]?
Answer: -9.31%

Question: How did the Percent Effect [1] turn out when `O=C(NCC1CCOC1)c1csc(-c2cccc(Cl)c2)n1` (stereo not drawn) was run?
Answer: -3.12%

Question: And the Percent Effect [2]?
Answer: 10.4%

Question: And the Percent Effect [3]?
Answer: 3.54%

Question: And the Percent Effect [4]?
Answer: -3.81%

Question: What about the Percent Effect (Trypanosoma cruzi) of the same molecule?
Answer: -5.24%

Question: And the Percent Effect [5]?
Answer: 0.712%

Question: And the Percent Effect [6]?
Answer: 8.62%

Question: And the Percent Effect (Homo sapiens)?
Answer: 25.1%

Question: What about the Percent Effect [7] of the same molecule?
Answer: 1.94%

Question: And the Percent Effect [8]?
Answer: 14.6%

Question: And the Percent Effect [9]?
Answer: -5.77%

Question: What does the source list for `CC(=O)N1CCC2(CC1)COCCN2Cc1ccc(F)cc1`?
Answer: Percent Effect [1]: -4.99%; Percent Effect [2]: 8.11%; Percent Effect [3]: 4.11%; Percent Effect [4]: -8.39%; Percent Effect (Trypanosoma cruzi): -4.2%; Percent Effect [5]: -0.955%; Percent Effect [6]: 18.1%; Percent Effect (Homo sapiens): -2.37%; Percent Effect [7]: -1.08%; Percent Effect [8]: 7.69%; Percent Effect [9]: -1.77%

Question: What does the source list for `Cc1cn2c(n1)CCC(NC(=O)c1cc(C(C)C)no1)C2` (stereo not drawn)?
Answer: Percent Effect [1]: -4.48%; Percent Effect [2]: 10.4%; Percent Effect [3]: 2.99%; Percent Effect [4]: 6.7%; Percent Effect (Trypanosoma cruzi): 1.67%; Percent Effect [5]: 1.05%; Percent Effect [6]: 4.93%; Percent Effect (Homo sapiens): 3.25%; Percent Effect [7]: 6.67%; Percent Effect [8]: 14.1%; Percent Effect [9]: -23%

Question: What does the source list for `CCCS(=O)(=O)Nc1ccc2c(c1)OCC(C)(C)C(=O)N2C`?
Answer: Percent Effect [1]: -0.588%; Percent Effect [2]: 11%; Percent Effect [3]: -6.5%; Percent Effect [4]: 1.41%; Percent Effect (Trypanosoma cruzi): -5.09%; Percent Effect [5]: -2.27%; Percent Effect [6]: 12.6%; Percent Effect (Homo sapiens): 8.18%; Percent Effect [7]: 2.15%; Percent Effect [8]: 10%; Percent Effect [9]: -5.87%
